Consider 13 molecules from ChEMBL document CHEMBL1157539, “Thousands of chemical starting points for antimalarial lead identification” (Nature, 2010).

This experiment relates to HepG2. The experiment is described as follows: GSK_TCMDC: Percent inhibition of human HepG2 cell line. Test compounds present at 10uM. In kind it is functional.
With `CC(C)n1cc(CN2CCCC(C(=O)Nc3cccc(-c4cc5ccccc5[nH]4)c3)C2)cn1` (stereo not drawn), the Inhibition is recorded as 34%.
`O=C(NCCN1CCOCC1)c1ccc(-c2ccc(CNCCCc3ccccc3)cc2)nc1.O=C(O)C(F)(F)F` had an Inhibition of 0%.
The molecule `COc1ccc(NC(=O)[C@H](Cc2ccccc2)Nc2cc(C)nc(NCCc3ccc(F)cc3)n2)cc1.O=C(O)C(F)(F)F` yielded an Inhibition of 17%.
In the case of `CC(Cc1ccc(NC(=O)c2ccc(CNCc3ccccc3)cc2)cc1)N(CCc1cccc(Cl)c1)C(=O)OC(C)(C)C` (stereo not drawn), the Inhibition was found to be 16%.
For `COc1ccc2nccc([C@@H](O)CN3CCC(NC(=O)c4cccc(C(=O)c5ccccc5)c4)CC3)c2c1`, the Inhibition worked out at 13%.
Regarding `Cc1nc(Nc2ccncc2)cc(-c2ccncc2)n1`, the Inhibition is reported as 6%.
For `O=C(/C=C/c1ccc(Cl)c(Cl)c1)NCCCCCCN1CCN(C(=O)Nc2cc(Cl)nc(Cl)c2)CC1`, the Inhibition turned out to be 15%.
Regarding `N#CCCN1CCN(Cc2cccc(-c3ccc(-c4nc5cc(C(F)(F)F)ccc5[nH]4)cc3)c2)CC1.O=C(O)C(F)(F)F`, the Inhibition is 23%.
The molecule `CCCc1cc(Cc2cnc(N)nc2N)cc(CC)c1O.Cl` registered an Inhibition of 56%.
Take `Cc1ccc(NS(=O)(=O)c2cccs2)cc1-c1cccc(C(=O)Nc2ccc(F)cc2)c1`: the Inhibition worked out at 38%.
Then `CCOc1cc(CC)ccc1C1CCN(CCCCNC(=O)c2ccc(NC(=O)c3ccc(Cl)cc3)cc2)CC1.Cl`, with 11%; and `COc1ccc(Nc2nccc(N3CCC(NC(=O)Nc4cccc(C(C)=O)c4)C3)n2)cc1` (stereo not drawn), with 29%.
In the case of `Cc1ccc(Sc2ccc(NC(=O)CN3CCN(C(=O)c4ccco4)CC3)cc2)cc1C`, the Inhibition is listed as 14%.

For orientation: Inhibition means the drop in the measured response relative to a control, in per cent. A lower Inhibition goes with a weak effect.
